Bioassay records deposited in PubChem by National Center for Advancing Translational Sciences (NCATS).
ELG1 genotoxic – qHTS screen for small molecules that induce genotoxicity in human embryonic kidney (HEK293T) cells expressing luciferase-tagged ELG1. HEK293T ELG1-luciferase reporter, luminescence, 16 h. Potency, µM (series often up to 46 µM), inactives show at the highest dose activity change, positive = activation, most hits filed as activators. 330,000 compounds, 1.3% hits. AID 504466, 2011; note: % of control where 0% means no effect; nearly all actives have a fitted effect of over 60% in size
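Cells (2,000/well) expressing the ELG1-luciferase fusion are dosed by pin tool and kept 16 hr at 37 °C, 5% CO2. Signal comes from ONE-Glo luciferase reagent after 30 min at room temperature.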
Rab9 prom act – qHTS Assay for Rab9 Promoter Activators. AID 485297, 2010. 320,000 compounds, 2.8% hits. Huh7 Rab9 promoter-luciferase reporter, luminescence, 24 h. Potency, µM (titrated, usually from 9.22 µM), for inactives: top-dose activation, negative = inhibition, actives largely listed as activators; note: % of control where 0% means no effect; nearly all actives have a fitted effect of over 60% in size
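Quantitative HTS format; Huh7 Rab9-luciferase reporter cells (1500/well) receive compound 2 h post-plating, incubate 24 h at 37 °C, then get luciferase reagent for 10 min before luminescence reading.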
NPC1 promoter act – qHTS Assay for NPC1 Promoter Activators | Huh7 NPC1 promoter luciferase reporter, 24 h | AID 485313, 2010 | Potency, µM (top dose mostly 9.22 µM), without a hit: at the highest dose activation, actives largely listed as activators | 320,000 compounds, 2.4% hits; note: % of control where 0% means no effect; nearly all actives have a fitted effect of over 60% in size
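Readout is luciferase luminescence, reflecting NPC1 promoter activation in stably transfected Huh7 cells after 24 h compound exposure at 37 °C in reduced-serum medium with 10% FBS.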
FLuc counter – qHTS profiling assay for firefly luciferase inhibitor/activator using purifed enzyme and Km concentrations of substrates (counterscreen for miR-21 project); purified FLuc, Km substrates, luminescence inhibition; Potency, µM (top dose mostly 57.5 µM), for the others: top-dose activity change, negative = inhibition, hits mostly inhibitors; 360,000 compounds, 6.9% hits; AID 588342, 2011;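 note: plate controls were vehicle for no effect and reference inhibitor for full effect; nearly all actives have a fitted effect of over 55% in size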
Target sequence (P08659 whole entry, looked up): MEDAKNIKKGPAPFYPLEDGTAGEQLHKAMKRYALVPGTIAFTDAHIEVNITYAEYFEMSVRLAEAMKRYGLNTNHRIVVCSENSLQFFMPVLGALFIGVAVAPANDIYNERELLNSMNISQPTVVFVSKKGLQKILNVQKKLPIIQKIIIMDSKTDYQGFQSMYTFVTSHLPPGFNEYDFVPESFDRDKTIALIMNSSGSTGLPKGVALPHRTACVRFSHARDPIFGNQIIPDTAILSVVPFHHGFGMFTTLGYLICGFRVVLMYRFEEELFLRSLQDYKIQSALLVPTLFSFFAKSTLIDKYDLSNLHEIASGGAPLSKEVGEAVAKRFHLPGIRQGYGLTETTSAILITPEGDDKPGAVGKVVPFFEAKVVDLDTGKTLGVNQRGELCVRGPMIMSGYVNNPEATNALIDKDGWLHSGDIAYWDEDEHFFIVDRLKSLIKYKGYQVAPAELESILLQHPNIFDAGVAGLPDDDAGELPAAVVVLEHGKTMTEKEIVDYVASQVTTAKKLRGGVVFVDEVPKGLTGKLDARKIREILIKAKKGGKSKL
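Purified P. pyralis luciferase, 10 nM final, with Km-level 10 uM D-luciferin and 10 uM ATP in 50 mM Tris acetate pH 7.5, 10 mM Mg acetate, 0.01% Tween-20, 0.05% BSA; 6-point qHTS titration about 60 µM downward; luminescence read.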
SMN2 splice enh – qHTS Assay for Enhancers of SMN2 Splice Variant Expression; HEK293 SMN2-luciferase splicing reporter, luminescence, 30-36 h; Potency, µM (doses to about 46.1 µM), for inactives: top-dose activity change, positive = activation, most hits filed as activators; 210,000 compounds, 2.8% hits; note: % of control where 0% means no effect; nearly all actives have a fitted effect of over 55% in size
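HEK293 cells carry an SMN2 […]–luciferase reporter in which exon 7 inclusion puts luciferase in frame. Cells were plated 10-12 h before compound addition, then incubated 30-36 h at 37C. ONE-Glo luminescence was read; sodium butyrate at 4.5 mM final served as control.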
ELG1 DNA repair – qHTS screen for small molecules that inhibit ELG1-dependent DNA repair in human embryonic kidney (HEK293T) cells expressing luciferase-tagged ELG1. HEK293T ELG1-luciferase reporter, luminescence, 16 h; DNA damage induced by 5-fluorouridine. Potency, µM (highest dose often 46.1 µM), for the others: at the top dose activity change, negative = inhibition, actives largely listed as inhibitors. 330,000 compounds, 2.3% hits. AID 504467, 2011; note: % is set by controls: 0 for no effect and ±100 for the full control effect; nearly all actives have a fitted effect of over 55% in size
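Overnight (16 hr) co-exposure of 2,000 cells/well to 5-fluorouridine and compound at 37 °C preceded detection. Luciferase was quantified via ONE-Glo luminescence; loss of signal denotes inhibition.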
* hit, by the source's call. This is a sample that favours compounds with a hit; in the whole collection about 9.2% have one here. Calls come from the whole dose curve; as a rule, active = well fitted curve in the direction sought with a large enough effect; inconclusive = small, poorly fitted or top-dose-only effect, or another doubt; inactive = no such curve, though single readings can be large; an effect the other way counts as inactive or inconclusive. Potency is the fitted concentration of half-maximal effect.

What do the screens show for `O=C(O)CCCN1C(=O)/C(=C/c2ccc(-c3nc4ccccc4s3)o2)SC1=S`?
ELG1 genotoxic: 14%; Rab9 prom act: -1%; NPC1 promoter act: 10%; FLuc counter: -6%; SMN2 splice enh: 18µM*; ELG1 DNA repair: inconclusive

How did CCOc1cccc(C(=O)Nc2ccc(NC(=O)c3ccccc3)c(C)c2)c1 do in these assays?
ELG1 genotoxic: -3%; Rab9 prom act: 2%; NPC1 promoter act: 0%; FLuc counter: 13µM*; ELG1 DNA repair: -22%

Results for Cc1cc(Nc2nc3ccccc3[nH]c2=O)n(-c2ccccc2)n1 ?
ELG1 genotoxic: 21µM*; Rab9 prom act: 1%; NPC1 promoter act: 0%; FLuc counter: 2%; SMN2 splice enh: 13µM*; ELG1 DNA repair: inconclusive

Results for O=C(Nc1ccc(NC(=O)c2ccccc2Br)cc1)c1ccccc1 ?
ELG1 genotoxic: inconclusive; Rab9 prom act: 16%; NPC1 promoter act: 23%; FLuc counter: -5%; ELG1 DNA repair: inconclusive

How did Oc1ccc(Br)cc1-c1cc(-c2ccccc2)n[nH]1 do in these assays?
ELG1 genotoxic: -2%; Rab9 prom act: -3%; NPC1 promoter act: -5%; FLuc counter: -16%; SMN2 splice enh: -20%; ELG1 DNA repair: -2%

What do the screens show for `CC1CCN(CCCCOc2ccccc2[N+](=O)[O-])CC1`?
ELG1 genotoxic: -2%; Rab9 prom act: 3%; NPC1 promoter act: 2%; FLuc counter: 2%; SMN2 splice enh: 5%; ELG1 DNA repair: 1%

Results for CCOc1ccc(N(CC)C(=O)CSc2n[nH]c(-c3ccccc3)n2)cc1 ?
FLuc counter: -19%

How did CC1CCc2c(sc3nc(CSc4ncn[nH]4)[nH]c(=O)c23)C1 (centres undefined) do in these assays?
ELG1 genotoxic: 10%; Rab9 prom act: 18%; NPC1 promoter act: 12%; FLuc counter: 15µM*; ELG1 DNA repair: inconclusive

How did O=C(NN1CCOCC1)c1cc(-c2ccccc2)nc2ccccc12 do in these assays?
ELG1 genotoxic: 0%; Rab9 prom act: -7%; NPC1 promoter act: 1%; FLuc counter: 1%; SMN2 splice enh: -12%; ELG1 DNA repair: 6%

What do the screens show for `O=C(N/N=C/c1coc2ccccc2c1=O)c1ccc(Cl)cc1`?
ELG1 genotoxic: -9%; Rab9 prom act: 18%; NPC1 promoter act: 1%; FLuc counter: -6%; ELG1 DNA repair: 1%

What do the screens show for `O=C(NC(=S)Nc1ccccn1)c1ccco1`?
ELG1 genotoxic: inconclusive; Rab9 prom act: 2µM*; NPC1 promoter act: 2.2µM*; FLuc counter: 21µM*; SMN2 splice enh: 10µM*; ELG1 DNA repair: inconclusive

What do the screens show for `CC1=NNC(=O)/C1=C\c1cn(-c2ccccc2)nc1-c1ccc(Cl)cc1`?
ELG1 genotoxic: -20%; Rab9 prom act: -51%; NPC1 promoter act: -48%; FLuc counter: 0%; SMN2 splice enh: -90%; ELG1 DNA repair: 9.2µM*

How did CCOc1ccc(-c2nnc(-c3cccs3)o2)cc1 do in these assays?
ELG1 genotoxic: inconclusive; Rab9 prom act: 0.63µM*; NPC1 promoter act: 0.71µM*; FLuc counter: 0.67µM*; SMN2 splice enh: 2µM*; ELG1 DNA repair: inconclusive

What do the screens show for `CCOC(=O)COc1ccccc1/C=N\NC(=O)c1cc2c(ccc3ccccc32)o1`?
ELG1 genotoxic: -1%; Rab9 prom act: 0%; NPC1 promoter act: -4%; FLuc counter: 24µM*; ELG1 DNA repair: -16%

How did COc1ccc(C2OC3=C(Nc4cc(C)c(C)cc4N3)C2=O)cc1 (centres undefined) do in these assays?
ELG1 genotoxic: inconclusive; Rab9 prom act: 2.8µM*; NPC1 promoter act: 3.5µM*; FLuc counter: inconclusive; ELG1 DNA repair: inconclusive

What do the screens show for `CN(C)CCCN(C(=O)c1cccs1)c1nc(-c2ccccc2)cs1`?
ELG1 genotoxic: inconclusive; Rab9 prom act: -1%; NPC1 promoter act: -5%; FLuc counter: -1%; SMN2 splice enh: 7.9µM*; ELG1 DNA repair: 3%
